# Results as given in PubChem BioAssay AID463173 (ICCB-Longwood Screening Facility, Harvard Medical School, 2010).
# Among all 52,000 compounds or so, about 1,700 (3.3%) were called active. The full list was thinned out, with actives kept by preference. Values without a mark were called inactive. No stated cut-off is given here; in the data, active means survival mostly below about 52% (no sharp cut-off); inactive means mostly above about 56%.
# Tested on: Wild type
# Experiment: S. aureus survival, RN4220 and DeltatarO strains – OD600, teichoic acid synthesis inhibitors, primary screen (AID 463173)
# Conditions: S. aureus RN4220 wild type/DeltatarO growth, OD600, 18 h, hits give low values, screened at 18.75 µg/mL (by protocol)
row,Compound,survival
1,COc1ccc(C)cc1Nc1c2c(nc3nc(-c4cccs4)nn13)CCCC2,63%
2,COCCn1c(CNC(=O)c2cccc(N(C)C)c2)nc2cccnc21,65%
3,CCOc1ccc(Nc2nn(-c3ccc(OC(F)(F)F)cc3)nc2C(C)=O)cc1,123%
4,COc1ccc(NC(=O)CSc2nc3ccccc3nc2N2CCC(C)CC2)cc1,45%
5,NC(=O)CSc1nnc(COc2ccccc2)n1C1CCCCC1,110%
6,CCOC(=O)N1CCc2c(sc(NCc3cccc(F)c3)c2C(=O)Nc2ccc(OC)cc2OC)C1,68%
7,Cc1ccc(NC(=O)C(=O)NCC(c2cccnc2)N2CCN(Cc3ccccc3)CC2)cc1 (centres undefined),85%
8,COc1ccc(C2C(=O)N(C3CCC(C)CC3)CC(=O)N2C2CCCCC2)cc1OC (centres undefined),64%
9,CCOC(=O)c1c(NC(=O)COc2ccc(C(C)(C)C)cc2)sc2c1CCCC2,69%
10,Cc1ccc(Sc2c(C)nn(C(C)(C)C)c2OC(=O)C(C)(C)C)cc1,-8% (active)
11,Cc1ccc(NS(=O)(=O)c2ccc3[nH]c4c(c3c2)CCCCC4)cc1,84%
12,CCCOc1ccc(OC(=O)c2sc3ncn(Cc4cccc(F)c4)c(=O)c3c2C)cc1,56%
13,COc1ccc(-c2nc(C)c(CCNS(=O)(=O)c3cc(Cl)ccc3Cl)s2)cc1,87%
14,Cn1cc(S(=O)(=O)N2CCCCC2)cc1C(=O)NCc1ccc(Cl)cc1,88%
15,COC(=O)c1ccccc1NC(=O)c1nc(-c2ccc(C)cc2)n2c1CCCCC2,86%
16,O=c1oc2ccc(Br)cc2cc1-c1nc(-c2ccccc2)no1,66%
17,CC1CCN(C(=O)CSc2nc3ccccc3nc2Cc2ccccc2)CC1,73%
18,CCOC(=O)Cn1c(=O)n(CC2CCCO2)c2nc(-c3ccc(C)cc3)nc(C(N)=O)c21 (centres undefined),63%
19,Cc1ccoc1C(=O)Nc1ccccc1C(=O)O,102%
20,COc1ccc2c(c1)c(CC(=O)Nc1cccc(F)c1C)c(C)n2C(=O)c1ccc(Cl)cc1,152%
21,Cc1ccc(-c2nc(S(=O)(=O)c3ccc(Cl)cc3)c(N3CCCCC3)o2)cc1,5% (active)
22,O=C(COCc1cc(-c2ccco2)on1)Nc1cccc(O)c1,73%
23,CCC(Sc1nc(N)cc(=O)[nH]1)C(=O)NC(C)c1ccccc1 (centres undefined),103%

row,Compound,survival
1,COc1ccc(-c2nsc(NC(=O)C(C)Oc3ccc(Cl)c(C)c3)n2)cc1 (centres undefined),67%
2,Cc1c(C(=O)NCCc2ccc(Cl)cc2)sc2nc3n(c(=O)c12)CCCC3,78%
3,COC(=O)c1c(NC(=O)CCCOc2ccccc2C)sc2c1CCC2,4% (active)
4,COc1ccc(C(CC(=O)Nc2ccc(C)c(C)c2)N2Cc3ccccc3C2=O)cc1OC (centres undefined),66%
5,O=C(CSc1nc2c([nH]c3ccccc32)c(=O)n1-c1cccc(Cl)c1)NCc1ccccc1,78%
6,Cc1sc(-n2cccc2)c(C(C)NC(=O)Nc2ccccc2Cl)c1C (centres undefined),77%
7,COc1ccc(-n2c(C)nc3c(cnn3-c3ccc(C)c(C)c3)c2=O)cc1Cl,118%
8,CCCCn1c(=N)n(CCOc2ccccc2OC)c2ccccc21,81%
9,Cc1ccc(N2CCN(S(=O)(=O)c3ccc(F)c(C(=O)Nc4ccc(Cl)cc4Cl)c3)CC2C)cc1 (centres undefined),-6% (active)
10,Cc1ccnc(NC(c2cccc(O)c2)c2ccc3ccc(C)nc3c2O)c1 (centres undefined),74%
11,CCc1c(C)nc2cc(-c3ccccc3)[nH]n2c1=O,106%
12,Cc1ccccc1NS(=O)(=O)c1ccc2[nH]cc(C(=O)NC3CCCCC3)c(=O)c2c1,80%
13,COc1ccc(-c2cc3ncc(C(=O)c4cc([N+](=O)[O-])ccc4O)cn3n2)cc1,58%
14,CCC(Sc1ncc(S(=O)(=O)c2ccc(Cl)cc2)c(=O)[nH]1)C(=O)Nc1ccc(OC)cc1 (centres undefined),96%
15,CC1CCCN(S(=O)(=O)c2ccc(S(=O)(=O)N(Cc3cccs3)Cc3cccs3)cc2)C1 (centres undefined),112%
16,COc1ccc(-c2cc(-c3ccccc3)c(C#N)c(SCC(O)CS(=O)(=O)Cc3ccc(Cl)cc3)n2)cc1 (centres undefined),141%
17,Cc1ccc(S(=O)(=O)c2nc(-c3ccc(Cl)cc3)oc2N2CCCCCC2)cc1,30%
18,Cc1nc(N2CCOCC2)c2c(C(=O)Nc3cccc(C(F)(F)F)c3)c(C)oc2n1,78%
19,Cc1cc(N2CCN(C)CC2)nc2ccc(NC(=O)c3ccc(C(C)(C)C)cc3)cc12,-20% (active)
20,CCCN(CCC)C(=O)CSc1nnc2cc(C)c3ccccc3n12,84%
21,O=C(NCCc1nc2ccccc2n1CCOc1ccc(Cl)cc1)C1CCCCC1,20%
22,Cc1ccc(-c2nc(CN(C)C)cc(CN(C)C)c2O)cc1,121%
23,COc1ccc(C)cc1NC(=O)CN1C(=O)CCc2cc(S(=O)(=O)N3CCOCC3)ccc21,128%

row,Compound,survival
1,COc1ccc(-c2nnc3n2N(C(C)=O)C(c2ccc(Cl)c(Cl)c2)=C(C(C)=O)S3)cc1,-3% (active)
2,O=C1C(=O)N(C2CCN(C(=O)c3cccc(Cl)c3)CC2)CCN1Cc1ccc(F)cc1,77%
3,C/C(=N/OCC(=O)Nc1sc2c(c1C#N)CCCC2)c1cccs1,111%
4,COc1ccc2c(c1)c1c(c(=O)n(Cc3ccccc3)c(=O)n1Cc1ccccc1)n2C,-3% (active)
5,O=C(/C=C/c1ccco1)OCCN1CCOCC1,92%
6,COc1cc2ccccc2cc1C(=O)Nc1cc(-c2nc3ccccc3o2)ccc1C,126%
7,Cc1ccccc1C(=O)NC1CCN(CC(=O)NC2CCCCC2)CC1,98%
8,COc1ccc(N2CC(NC(=O)c3ccc(OC(C)C)cc3)CC2=O)cc1 (centres undefined),-2% (active)
9,CCOc1ccc(-c2cc(-c3nc(-c4cc(OC)c(OC)c(OC)c4)no3)[nH]n2)cc1,123%
10,CC1CCCN(c2nc(-c3ccccc3O)nc3ccccc23)C1 (centres undefined),-3% (active)
11,Cc1ccc(CS(=O)(=O)c2ncc(Cl)c(C(=O)Nc3nc4ccc(F)cc4s3)n2)cc1,20%
12,CCOC(=O)c1cnc2c(C)cc(C)cc2c1Nc1ccc(OCc2ccccc2)cc1,11% (active)
13,COc1ccc(OC)c(NC(=O)CN2C(=O)CCc3cc(S(=O)(=O)N4CCCCC4)ccc32)c1,0% (active)
14,Cc1ccc(-c2nc3ncccc3o2)cc1NC(=O)COc1ccc(C(C)C)cc1,11% (active)
15,Cc1ccc(CNC(=O)Cc2c(C)c3cc4c(C)coc4cc3oc2=O)cc1,92%
16,COc1ccc(-c2noc(CN(C(=O)c3ccccc3Cl)C(C)C)n2)cc1,97%
17,Cc1ccc(CC(=O)N(Cc2nc(-c3ccc(C)cc3)no2)C(C)C)cc1,-1% (active)
18,CCOC(=O)CNC(=O)CSc1cn(CC(=O)N2CCCCCC2)c2ccccc12,99%
19,COc1cc(C(=O)Nc2nonc2-c2ccc(Cl)cc2)cc(OC)c1OC,94%
20,CCOC(=O)c1cccc(NC(=O)CSc2ncc3c(n2)-c2ccc(Cl)cc2N(Cc2ccccc2)S3(=O)=O)c1,87%
21,CCn1c(C(=O)NCc2ccc(C)cc2)cc2sc(Cl)cc21,78%
22,CCOC(=O)c1c(C)[nH]c(C)c1S(=O)(=O)N1CCC(C(=O)NCc2ccc(C)cc2)CC1,71%
23,CC1=CC(C)(C)N(CC(=O)c2ccccc2)c2ccc(C)cc21,109%

row,Compound,survival
1,CC1(C)CC2(C=CC(=O)CC2)CCO1 (centres undefined),96%
2,Fc1ccc(-c2noc3ncnc(NCc4cccc(Cl)c4)c23)cc1,55%
3,CN(C(=O)CSc1nc2ccc(NC(=O)c3ccccc3)cc2s1)c1ccccc1,77%
4,CCC(Cn1nnc2ccccc2c1=O)NC(=O)Nc1ccccc1OC (centres undefined),93%
5,CCOC(=O)c1c(SCC(=O)Nc2nc3ccccc3s2)nc(=O)[nH]c1C,1% (active)
6,CCOc1ccc(NC(=O)Cn2c(=O)cc(C)c3c(C)nn(-c4ccc(CC)cc4)c32)cc1,127%
7,NC(=O)C1CCN(c2nc(C3CC3)nc3c2nnn3Cc2ccccc2Cl)CC1,108%
8,O=C(Nc1cccc(NC(=O)C2CCCO2)c1)c1ccco1 (centres undefined),102%
9,O=C(COc1ccccc1)Nc1c(C(=O)N2CCN(c3ccc(F)cc3)CC2)oc2ccccc12,74%
10,Cc1ccc(C)c(N(C)C(=O)c2cc3c(s2)-c2ccccc2OC3)c1,-2% (active)
11,CC(C)CC(=O)Nc1ccc(C(=O)OCc2cc(=O)n3nc(C4CCCCC4)sc3n2)cc1,47%
12,CNC(=O)C1CCC(Cn2c(=O)c3sccc3n(CC(=O)NCc3ccccc3)c2=O)CC1 (centres undefined),0% (active)
13,Cc1ccc2nc(Cl)c3cc(C(=O)N4CCCC(C)C4)sc3c2c1 (centres undefined),-2% (active)
14,COc1ccc(C(CNC(=O)c2oc3cc(C)c(C)cc3c2C)N2CCCCC2)cc1 (centres undefined),102%
15,Cc1ccc(-n2ncc3c(N4CCN(c5ccccc5)CC4)ncnc32)cc1C,69%
16,CCn1c2ccccc2c2cc(CN3CCN(Cc4ccccc4F)CC3)ccc21,4% (active)
17,CCOC(=O)c1noc2ncn(CC(=O)Nc3ccc(C)c(F)c3)c(=O)c12,72%
18,O=C(NCCCN1CCCCC1)c1[nH]c2ccccc2c1Sc1ccc(Cl)cc1,-1% (active)
19,COc1cccc(-c2nc3c(c(SCc4ccccc4)n2)Cc2c(CO)cnc(C)c2O3)c1,101%
20,Cc1cccc(N2CCN(C(=O)c3ccc4c(Cl)c5c(nc4c3)CCCC5)CC2)c1C,88%
